The results in this text go back to PubChem BioAssay AID720532 (National Center for Advancing Translational Sciences (NCATS), 2013).

Where “and” joins values, the source holds several entries; their conditions need not be identical. Equal entries are not always repeated. In all, about 18,000 compounds went through this assay and about 1,200 (6.7%) were called active. Not shown: some 16% with an inconclusive outcome. Shown is part of a subset that was picked to be rich in actives. Entries that show only a call come without a potency. A number with no mark means an inactive call. The call rests on the fitted dose curve; tested in HEK293 cells.
Potency means the concentration at half of the fitted maximal effect.

The experiment can be described thus: qHTS for Inhibitors of binding or entry into cells for Marburg Virus. The following applies: Marburg virus pseudotype entry/binding inhibition, cell-based; series mostly up to 49.2 µM. Background: In qHTS, concentration-response curves come from the screen itself.
As to `CCN(CC)CCCC(C)Nc1ccnc2cc(Cl)ccc12` (configuration not stated), the Potency was 10 µM (active) and 5.01 µM (active).

Consider `COc1ccc([C@]23Cc4ccccc4[C@H](O2)c2c(c4ccc(OC)cc4oc2=O)O3)cc1`, for which the activity change, negative = inhibition is -9.62% [at 8.59 µM].

Consider `COc1ccc(CC(N)C(=O)NC2C(O)[C@H](n3cnc4c(N(C)C)ncnc43)O[C@@H]2CO)cc1` (some centres not stated), for which the Potency was 3.98 µM (active).

`COc1cccc([C@@H]2Oc3ccc(OC)cc3C(=O)[C@@H]2OC(=O)Nc2cc(OC)c(OC)c(OC)c2)c1`: the activity change, negative = inhibition is 12.9% [at 8.59 µM].

Take `N#Cc1cccc(CS(=O)(=O)c2nnnn2-c2cc(C(F)(F)F)cc(C(F)(F)F)c2)c1`: the activity change, negative = inhibition result is “inactive”.

Consider `O=C1CCC[C@@H]2CC(N3CCCCC3)C[C@@H]3CCN1[C@H]23` (some centres not stated), for which the activity change, negative = inhibition result was “inactive”.

Regarding `CC(C)(C)Nc1oc(-c2ccccc2)nc1C=Cc1ccccc1`, the activity change, negative = inhibition was 3.65% [at 8.59 µM].

For the compound `COC(=O)[C@H]1[C@@H](c2ccccc2)NC(=O)O[C@@H]1C`, the activity change, negative = inhibition is 55.5% [at 8.59 µM].

As for `Cc1ccccc1-c1ccc(C(=O)O)s1`, the activity change, negative = inhibition entry is “inactive”.

With `O=c1cc(-c2ccc(O)cc2)oc2c(-c3cc(-c4cc(=O)c5c(O)cc(O)cc5o4)ccc3O)c(O)ccc12`, the activity change, negative = inhibition result was “inactive”.

Consider `Oc1ccc(-c2c(-c3ccccc3)nn3c(C(F)(F)F)cc(C(F)(F)F)nc23)cc1`, for which the activity change, negative = inhibition entry was “inactive”.

On to `CC(C)(CO)CNC(=O)c1ccc2[nH]c(O)c(N=Nc3ccc(S(N)(=O)=O)cc3)c2c1`, for which the activity change, negative = inhibition entry is “inactive”.

`CCC(=O)C[C@@H](NC(=O)OC)c1ccccc1`: the activity change, negative = inhibition was -1.71% [at 8.59 µM].

As for `CC[C@H](C)[C@H](NC(=O)[C@H](Cc1ccc(O)cc1)NC(=O)[C@@H](NC(=O)[C@H](CCCN=C(N)N)NC(=O)[C@@H](N)CC(=O)O)C(C)C)C(=O)N[C@@H](Cc1cnc[nH]1)C(=O)N1CCC[C@H]1C(=O)N[C@@H](Cc1ccccc1)C(=O)O`, the activity change, negative = inhibition result was “inactive”.

Consider `OCCN1CCN(CC/C=C2\c3ccccc3Sc3ccc(C(F)(F)F)cc32)CC1`, for which the Potency is 12.6 µM (active).

Turning to `CC1=C2[C@@H](O)[C@H]([C@@H](C)C(=O)NCCC(C)C)CC[C@@]2(C)C=CC1=O`, the activity change, negative = inhibition result was “inactive”.

As to `CSc1ccccc1N1CCN(CCCCCC(=O)NC2CCCc3ccccc32)CC1` (configuration not stated), the Potency was 10 µM (active).

As to `CC(=O)Oc1c2c(c3c(c1CC=C(C)C)O[C@@]14C(=CC5CC1C(C)(C)OC4(C/C=C(\C)C(=O)O)C5=O)C3=O)OC(C)(CCC=C(C)C)C=C2` (some centres not stated), the Potency was 3.55 µM (active).

In the case of `COc1ccc(CNS(=O)(=O)c2cc(Br)ccc2Br)cc1`, the activity change, negative = inhibition result is “inactive”.

As to `C=CCN1C(=O)N(Cc2ccccc2)c2ccccc2S1(=O)=O`, the activity change, negative = inhibition result is “inactive”.

For `C=CCC(C)(O)c1ccco1` (configuration not stated), the activity change, negative = inhibition entry was “inactive”.

For `COC(=O)N[C@@H](c1ccccc1)[C@]1(C(=O)OC)CCCC1=O`, the activity change, negative = inhibition is -27.3% [at 8.59 µM].

Take `COc1ccc(-c2c(C)cc3oc(=O)cc(-c4ccccc4)c3c2C)cc1F`: the activity change, negative = inhibition entry was “inactive”.

In the case of `COC(=O)C1=C(C)N(Cc2ccccc2)C(=NCCc2ccc([N+](=O)[O-])cc2)NC1c1cccc(F)c1` (configuration not stated), the activity change, negative = inhibition is 9.24% [at 8.59 µM].

Take `CC(C)=CCC[C@]1(C)[C@@H](CC=C(C)C)C[C@@]2(CC=C(C)C)C(=O)[C@]1(C(=O)C(C)C)C(=O)C(CC=C(C)C)=C2O`: the Potency was 15.8 µM (active).

On to `CC(C)(C)OC(=O)N1CCC(C(=O)Nc2cccc(C(=O)NCCc3ccccc3)c2)CC1`, for which the activity change, negative = inhibition result was “inactive”.

Consider `O=C1C=C(c2ccccc2)CCC1`, for which the activity change, negative = inhibition result is “inactive”.

In the case of `CCOCCOC(=O)C(C)Oc1ccc(Oc2ncc(C(F)(F)F)cc2Cl)cc1` (configuration not stated), the activity change, negative = inhibition result is “inactive”.

As for `Cc1cccc([C@H]2[C@@H]3C=CC[C@@H](C)[C@@H]3C(=O)N2Cc2ccccc2)c1`, the activity change, negative = inhibition result is “inactive”.

Take `COc1ccc([C@]23Cc4cc(OC)c(OC)cc4[C@H](O2)c2c(cc(C)oc2=O)O3)cc1`: the activity change, negative = inhibition is 8.88% [at 8.59 µM].

Take `CN1CCCC1CCO[C@@](C)(c1ccccc1)c1ccc(Cl)cc1` (some centres not stated): the Potency is 10 µM (active).

Regarding `COC(=O)C(C(=O)OC)[C@@H](NC=O)c1ccccc1`, the activity change, negative = inhibition entry was “inactive”.

`C/C=C/C1=C(C(=O)O)N2C(=O)[C@@H](NC(=O)[C@H](N)c3ccc(O)cc3)[C@H]2SC1`: the activity change, negative = inhibition entry is “inactive”.

As for `CCN(CCNC(=O)[C@H]1C=C(OC)C(=O)C[C@@H]2c3ccccc3C[C@]12C)C(C)=O`, the activity change, negative = inhibition is 0.4% [at 8.59 µM].

Regarding `CC(C)(C)OC(=O)NCCCC1=CC2=CC(=O)C(C)(OC(=O)c3ccco3)C(=O)C2=CO1` (configuration not stated), the activity change, negative = inhibition result was “inactive”.

In the case of `CCCCC[C@H](O)/C=C/[C@@H]1[C@@H](CC(=O)CCC(=O)O)[C@@H](O)C[C@H]1O`, the activity change, negative = inhibition result is “inactive”.

With `CN1CCN2c3ccccc3Cc3ccccc3[C@@H]2C1`, the Potency was 15.8 µM (active).

In the case of `CCCCCCN1C[C@@H](O)[C@H](n2cc(C3CC3)nn2)C[C@H]1c1ccccc1`, the activity change, negative = inhibition result is “inactive”.

Regarding `CC[C@]1(O)C(=O)OCc2c1cc1n(c2=O)Cc2cc3ccccc3nc2-1`, the Potency was 2.82 µM (active).

On to `CCOC(=O)CN1C(=O)NC(c2cccs2)C(C(=O)OC)=C1C` (configuration not stated), for which the activity change, negative = inhibition is -16.9% [at 8.59 µM].

For the compound `C[C@@H]1CC2=CCCC2[C@]2(O1)C(=O)N(CC1CC1)c1cccc(Br)c12` (some centres not stated), the activity change, negative = inhibition was 72.4% [at 8.59 µM].

With `CCOC(=O)N1CCN(Cc2ccc3c(c2)CN(C(=O)c2cccc(-n4cccn4)c2)CCO3)CC1`, the activity change, negative = inhibition entry is “inactive”.

On to `CC[C@H](C)[C@H](NC(=O)[C@H](CCCNC(=N)N)NC(=O)[C@H](CCCNC(=N)N)NC(=O)[C@H](CC(C)C)NC(=O)[C@H](Cc1ccccc1)NC(=O)CNC(=O)CNC(=O)[C@@H](N)Cc1ccc(O)cc1)C(=O)N[C@@H](CCCNC(=N)N)C(=O)N1CCC[C@H]1C(=O)N[C@@H](CCCCN)C(=O)N[C@@H](CC(C)C)C(=O)N[C@@H](CCCCN)C(=O)N[C@@H](Cc1c[nH]c2ccccc12)C(=O)N[C@@H](CC(=O)O)C(=O)N[C@@H](CC(N)=O)C(=O)N[C@@H](CCC(N)=O)C(=O)O`, for which the activity change, negative = inhibition result is “inactive”.

`C[C@@]12CC[C@H]3[C@@H](CC[C@]4(O)C[C@H](O)CC[C@@]34C=O)[C@]1(O)CC[C@@H]2C1=CC(=O)OC1`: the Potency was 1 µM (active).

With `Cc1c(S(=O)(=O)O)oc2c1C(=O)C(=O)c1c-2ccc2c1CCCC2(C)C`, the activity change, negative = inhibition entry was “inactive”.

As to `COC(=O)Nc1nc2ccc(Oc3ccc(NC(=O)Nc4cccc(Cl)c4)cc3)cc2[nH]1`, the Potency is 4.99 µM (active).

As to `Oc1c(Cl)cc(Cl)c(Cl)c1Cc1c(O)c(Cl)cc(Cl)c1Cl`, the Potency was 15.8 µM (active).

As for `CC(C)(C)OC(=O)NCCCCC1=CC2=CC(=O)C(C)(OC(=O)c3cccs3)C(=O)C2=CO1` (configuration not stated), the activity change, negative = inhibition entry was “inactive”.

Regarding `Fc1ccc(Cl)cc1-c1nc(Nc2ccncc2)c2nccnc2n1`, the activity change, negative = inhibition entry is “inactive”.

As for `COc1ccc2c(c1)CO[C@H]([C@H](O)CBr)[C@H]2C=Cc1ccccc1`, the activity change, negative = inhibition was -15.4% [at 8.59 µM].

As to `O=C(O)CCCc1ccccc1`, the activity change, negative = inhibition result is “inactive”.

As for `CCOC(=O)Cn1c(=O)sc2cccc(Cl)c21`, the activity change, negative = inhibition result was “inactive”.

As to `CCCN(CCc1ccccc1)C1CCc2c(O)cccc2C1` (configuration not stated), the Potency is 35.5 µM (active).

With `CCOC(=O)N1CCC(N2CCOc3ccc(CN4CCC(O)(c5cccnc5)CC4)cc3C2)CC1`, the activity change, negative = inhibition result is “inactive”.

For `C=CCN(Cc1ccc([N+](=O)[O-])cc1)S(=O)(=O)C=C`, the activity change, negative = inhibition entry was “inactive”.

For `CC[C@H](C)[C@H](NC(=O)[C@@H](N)CCC(=O)O)C(=O)N[C@@H](CC(C)C)C(=O)N[C@@H](CC(=O)O)C(=O)N[C@H](C(=O)N1CCC[C@H]1C(=O)N[C@@H](CO)C(=O)N[C@H](C(=O)O)[C@@H](C)O)C(C)C`, the activity change, negative = inhibition result is “inactive”.

With `Cc1cc2oc(=O)cc(-c3ccccc3)c2c(C)c1-c1ccc(OC(F)(F)F)cc1`, the activity change, negative = inhibition result is “inactive”.

For `CC(=O)[O][Sn]([c]1ccccc1)([c]1ccccc1)[c]1ccccc1`, the Potency is 1 µM (active).

In the case of `C[C@H](CO)NS(=O)(=O)c1ccc(Br)cc1F`, the activity change, negative = inhibition result was “inactive”.

Consider `CC/C=C\C/C=C\C/C=C\C/C=C\C/C=C\C/C=C\CCC(=O)NCCc1ccc(O)c(O)c1`, for which the activity change, negative = inhibition entry was “inactive”.

`CC(C)=CCCC(C)=CCN1C(=O)[C@]2(O[C@H](C)CC3=CCCC32)c2c(Br)cccc21` (some centres not stated): the activity change, negative = inhibition was 10.2% [at 8.59 µM].

For `COc1ccc2[nH]cc(CCNCc3ccc(Br)cc3)c2c1`, the Potency is 15.8 µM (active).

With `C[C@H]1[C@H](c2ccccc2)Oc2cc(Br)ccc2S(=O)(=O)N1Cc1cccc(F)c1`, the activity change, negative = inhibition entry is “inactive”.

In the case of `CCCCN1CC(CO)Oc2cccc(F)c2S1(=O)=O` (configuration not stated), the activity change, negative = inhibition result is “inactive”.

Regarding `OC[C@H]1O[C@H](C#Cc2ccccc2)C=C[C@H]1O`, the activity change, negative = inhibition was 19.6% [at 8.59 µM].

With `COc1ccc2c(c1)O[C@@H](c1ccc3c(c1)OCO3)[C@H](OC(=O)NCCc1ccc(OC)c(OC)c1)C2=O`, the activity change, negative = inhibition result was “inactive”.

`COc1ccc2[nH]cc(CCNc3ncnc4ccc(-c5ccccc5CN(C)C)cc34)c2c1`: the Potency was 10 µM (active).

For the compound `C=C1/C(=C\C=C2\CCCC3(C)C2CCC3C(C)/C=C/C(O)C2CC2)CC(O)CC1O` (configuration not stated), the activity change, negative = inhibition entry was “inactive”.

Consider `COc1cccc([C@H](O)Cn2cc(-c3ccc(CON=C(C)C)cc3)nn2)c1`, for which the activity change, negative = inhibition is 7.92% [at 8.59 µM].

For the compound `Cc1ccc(S(=O)(=O)N2CCC(=O)N([C@H](COCc3ccccc3)Cc3ccccc3)CC2)cc1`, the activity change, negative = inhibition result is “inactive”.

Regarding `CC(C)C(NS(=O)(=O)c1ccc(-c2ccc(Br)cc2)cc1)C(=O)O` (configuration not stated), the activity change, negative = inhibition result is “inactive”.

As for `O=C(O)C[C@@H]1NC(=O)[C@H](Cc2ccccc2)NC1=O`, the activity change, negative = inhibition entry was “inactive”.

In the case of `CCCCC/C=C\CC1OC1CCCCCCCC(=O)O` (configuration not stated), the activity change, negative = inhibition entry was “inactive”.

Turning to `CC(=O)N1CCN(Cc2cc(=O)oc3cc(C)ccc23)CC1`, the activity change, negative = inhibition entry is “inactive”.

Take `O=C(c1ccc(F)cc1)C1CCN(CCCCc2ccccc2)CC1`: the Potency was 15.8 µM (active).

Turning to `COC(=O)C12C[C@H](C)C3C(C)C(c4ccccc4C31)N2C(=O)C(F)(F)F` (some centres not stated), the activity change, negative = inhibition was -25.2% [at 8.59 µM].

`O=C(C(=O)N1CCOc2ccc(CN3CCN(Cc4ccccn4)CC3)cc2C1)c1ccccc1`: the activity change, negative = inhibition result was “inactive”.
